GDH-TPI counter – GDH-TPI coupling enzyme inhibitors, primary screen, artefact control for M. tuberculosis FBA inhibitor project, biochemical, absorbance, full deck. GDH-TPI coupled enzyme counterscreen, NADH absorbance. inhibition, % at 4.8 µM. 360,000 compounds, 1.2% hits. AID 588335, 2011; in the data active means inhibition above about 30%
Mtb BioA inh – M. tuberculosis BioA enzyme inhibitors, primary screen, biochemical, plate reader, single point, HTS; 7,8-diaminopelargonic acid synthase BioA (Mycobacterium tuberculosis); purified M. tuberculosis BioA enzyme; inhibition, % at 9.99 µM; 360,000 compounds, 0.096% hits; AID 602481, 2012; in the data active means inhibition above about 40%
Mtb FBA inh – Mtb FBA enzyme inhibitors, primary screen, biochemical, fluorescence, strain H37Rv. Fructose-bisphosphate aldolase (Mycobacterium tuberculosis (strain ATCC 25618 / H37Rv)), …. purified M. tuberculosis FBA, fluorescence read-out. inhibition, % at 1 µM. 360,000 compounds, 2.3% hits; in the data active means inhibition above about 27%
Target sequence (P9WQA3 whole entry, looked up): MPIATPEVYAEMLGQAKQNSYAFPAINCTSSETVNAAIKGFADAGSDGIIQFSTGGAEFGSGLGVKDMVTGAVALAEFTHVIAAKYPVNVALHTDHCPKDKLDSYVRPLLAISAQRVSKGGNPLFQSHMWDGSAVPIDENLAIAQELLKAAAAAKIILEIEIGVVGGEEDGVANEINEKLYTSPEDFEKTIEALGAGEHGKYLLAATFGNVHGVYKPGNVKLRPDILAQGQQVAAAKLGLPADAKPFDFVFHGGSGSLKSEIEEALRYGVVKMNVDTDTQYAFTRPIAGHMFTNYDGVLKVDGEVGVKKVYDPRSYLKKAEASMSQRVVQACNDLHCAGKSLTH
SARS 3CLpro inh – SARS-CoV 3CLpro protease inhibitors, primary screen, biochemical, quenched FRET; recombinant SARS-CoV 3CLpro, quenched FRET peptide cleavage; inhibition, % at 6 µM; 290,000 compounds, 0.14% hits; Replicase polyprotein 1ab (Severe acute respiratory syndrome coronavirus), P0C6X7; AID 1706, 2009; in the data active means inhibition above about 12%
FadD28 binding – inhibitors of FadD28 bisubstrate probe binding, primary screen, biochemical, fluorescence polarization, single point | Mycobacterium tuberculosis FadD28 fatty-acid-AMP ligase | AID 588549, 2011 | inhibition, % at 12.5 µM | 360,000 compounds, 0.22% hits; in the data active means inhibition above about 8.5%, passing the limit was not always enough
Numbers stand for hits; i = inactive; nt = no result shown; + = active, no number. The list is not random: actives were taken first. Their share in the collection is about 3.1%.

SMILES | GDH-TPI counter | Mtb BioA inh | Mtb FBA inh | SARS 3CLpro inh | FadD28 binding
CC(C)C[C@H](NC(=O)c1[nH]cnc1C(=O)N[C@@H](Cc1ccccc1)C(=O)OC(C)(C)C)C(=O)OCc1ccccc1 | i | i | i | i | i
COC(=O)Nc1nnc(-c2ccco2)s1 | i | i | i | i | i
O=C(CCN1CCCCC1)N[C@@H]1CC[C@@H](CCNS(=O)(=O)c2ccccc2)O[C@H]1CO | nt | i | nt | nt | nt
Nc1nn(-c2ccccc2)c(N)c1N=Nc1ccccc1 | 34 | i | i | i | i
Cc1c(C(=O)Nc2nc3ccccc3[nH]2)oc2ccccc12 | 32.6 | nt | i | i | i
O=C(c1cc2c(s1)-c1ccccc1OC2)N1CCCC1 | i | i | + | i | i
CN1/C(=C\C=C(C#N)C#N)C(C)(C)c2ccccc21 | i | i | i | i | i
O=C(/C(=C/c1ccc(Cl)cc1)c1nc2ccccc2[nH]1)c1cccs1 | 31.7 | nt | i | i | i
O=c1cc(-c2c(F)c(F)c(F)c(F)c2F)oc2ccccc12 | i | i | i | i | i
Cc1noc(C)c1S(=O)(=O)Nc1ccc2c(c1)CC(=O)N([C@@H](C)CO)C[C@@H](C)[C@@H](CN(C)C(=O)NC1CCCCC1)O2 | nt | i | nt | nt | nt
COc1ccc(-c2csc(Nc3ccc(S(=O)(=O)Nc4cc(OC)nc(OC)n4)cc3)n2)cc1 | i | i | i | i | 11.9
O=c1c2c(nc3n1CCCCC3)-c1ccccc1CC21CCCCC1 | i | i | i | i | i
COc1cc(/C=N\NC(=O)c2ccc(-c3ccccc3)cc2)cc(Br)c1O | i | i | i | i | i
COc1cccc(C#Cc2cnc3c(c2)C(=O)N([C@@H](C)CO)C[C@H](C)[C@H](CN(C)C(=O)C2CC2)O3)c1 | nt | i | nt | nt | nt
Cc1noc(C)c1S(=O)(=O)Nc1ccc2c(c1)C(=O)N([C@@H](C)CO)C[C@@H](C)[C@H](CN(C)C(=O)CCCN(C)C)OCCCC[C@@H](C)O2 | nt | i | nt | nt | nt
Cn1c2ccc(Br)cc2c2nnc(SCC(=O)O)nc21 | 30.8 | i | i | i | i
CO[C@@H]1CN(C)C(=O)c2ccc(NC(C)=O)cc2OC[C@H](C)N(Cc2ccccn2)C[C@H]1C | nt | i | nt | nt | nt
Cc1ccccc1C(=O)N/C(=C/c1ccc(-c2cccnc2Cl)o1)C(=O)NCCCN1CCN(C)CC1 | 38.9 | i | i | i | i
C=CCOC(=O)COc1ccc2c(C)c(CC)c(=O)oc2c1 | i | i | 64.2 | i | i
Cc1ccc(NC(=O)c2cc3ccccc3o2)cc1S(=O)(=O)N(C)C | i | i | i | i | i
O=C(Nc1ccc(F)cc1)N1C[C@@H]2[C@H](c3ccccc31)[C@H](CO)N2Cc1cocn1 | nt | i | nt | nt | nt
COc1ccc(C2C3=C(CC(C)(C)CC3=O)N(CCN3CCOCC3)C3=C2C(=O)CC(C)(C)C3)cc1 | i | i | i | i | i
Nc1c(S(=O)(=O)c2ccccc2)c2nc3ccccc3nc2n1/N=C/c1cccc(O)c1 | i | i | i | i | i
CC1CCCC(C)N1CCCNC(=O)c1cc2c(s1)-c1ccccc1OC2 (stereo not given) | i | i | + | i | i
N=c1c(S(=O)(=O)c2ccc(Cl)cc2)cc2c(=O)n3ccccc3nc2n1CCN1CCOCC1 | i | i | + | i | i
SMILES | GDH-TPI counter | Mtb BioA inh | Mtb FBA inh | SARS 3CLpro inh | FadD28 binding
C[C@@H]1CCCCO[C@@H](CN(C)S(=O)(=O)c2cn(C)cn2)[C@H](C)CN([C@@H](C)CO)C(=O)c2cc(NS(C)(=O)=O)ccc2O1 | nt | i | nt | nt | nt
Cc1cccc(-n2c3nc(=O)[nH]c(=O)c-3cc3c(C)nn(-c4ccccc4)c32)c1 | nt | nt | nt | i | nt
COc1ccc(OC)c(C=Nc2ccccc2-c2nc3ccccc3[nH]2)c1 | i | nt | + | i | i
Cc1noc(C)c1S(=O)(=O)Nc1ccc2c(c1)C(=O)N([C@H](C)CO)C[C@H](C)[C@@H](CN(C)Cc1ccc(-c3ccccc3)cc1)O2 | nt | i | nt | nt | nt
COCCn1c(=N)c(C(=O)NCc2ccco2)cc2c(=O)n3ccccc3nc21 | i | i | 137.8 | i | i
Cc1ccc(S(=O)(=O)Nc2ccc3c(c2)C(=O)N([C@@H](C)CO)C[C@@H](C)[C@@H](CN(C)Cc2ccc(Cl)c(Cl)c2)OCCCC[C@@H](C)O3)cc1 | nt | i | nt | nt | nt
CNC[C@@H]1OCCCC[C@@H](C)Oc2ccc(NC(=O)c3ccncc3)cc2C(=O)N([C@H](C)CO)C[C@@H]1C | nt | i | nt | nt | nt
COCCCn1c(=N)c(C(=O)NC2CCCCC2)cc2c(=O)n3ccccc3nc21 | i | i | + | i | i
Cc1ccc(C)n1-c1ccc(C(=O)NCc2cccnc2)cc1 | i | nt | 31 | i | i
COc1ccc(C2=NN(C(=O)c3ccco3)C(c3cccs3)C2)cc1OC (stereo not given) | 38 | i | i | nt | i
CCN(CC)C(=O)CSc1nc2cc(OC)c(OC)cc2c(=O)n1Cc1ccc(Cl)cc1 | i | i | 27 | i | i
Cc1ccc(-n2c3nc(=O)[nH]c(=O)c-3cc3c(C)nn(-c4ccccc4)c32)c(C)c1 | i | nt | + | i | i
Cc1[nH]c2ccccc2c1/C=N/NC(=O)c1cc(C(C)C)[nH]n1 | 47 | nt | i | i | i
CC(=O)N(C)C[C@@H]1Oc2ncc(C#CC(C)(C)O)cc2C(=O)N([C@H](C)CO)C[C@@H]1C | nt | i | nt | nt | nt
CN1/C(=C/C=N/n2cnnc2)C(C)(C)c2ccccc21 | 45 | nt | i | i | i
CC(=O)c1ccc(N2CCN(C(=O)CNC(=O)c3ccc(Br)o3)CC2)cc1 | 32 | i | i | nt | i
CCC(=O)Nc1ccc2c(c1)C(=O)N(C)C[C@H](OC)[C@H](C)CN(CC1CC1)[C@H](C)CO2 | nt | i | nt | nt | nt
CC(C)CC#Cc1ccc2c(c1)O[C@H](CN(C)Cc1cccc(F)c1)[C@H](C)CN([C@@H](C)CO)S2(=O)=O | nt | i | nt | nt | nt
COc1cc(/C=N/NC(=O)c2ccc3c(c2)OCCO3)c(Br)c(Br)c1O | 37 | i | i | i | i
CSc1ccc(/C=N/n2c(C)nnc2C)cc1 | i | i | i | i | i
COCC(=O)Nc1ccc2c(c1)[C@@H]1C[C@H](CC(=O)NCC3CC3)O[C@H](CO)[C@@H]1O2 | nt | i | nt | nt | nt
C[C@H](CO)N1C[C@H](C)[C@H](CN(C)C(=O)c2ccccc2)OCCCC[C@H](C)Oc2ccc(NS(=O)(=O)c3cccs3)cc2C1=O | nt | i | nt | nt | nt
CC(C)OC(=O)c1c(N)n(CC2CCCO2)c2nc3ccccc3nc12 (stereo not given) | i | i | 189.9 | i | i
CCOC(=O)c1sc(/N=C/N(C)C)nc1C | 31 | i | i | i | i
O=C(O)c1cc(O)c2c(c1)C(=O)c1cc(O)cc(O)c1C2=O | i | i | i | i | 13
CNC[C@@H]1Oc2ccc(NC(=O)Cc3cn(C)c4ccccc34)cc2CC(=O)N([C@@H](C)CO)C[C@H]1C | nt | i | nt | nt | nt
COc1ccc(CCNC(=O)[C@@]2(Cc3ccccc3I)c3ccccc3C(=O)N(Cc3ccccc3OC)[C@H]2c2ccc(CO)cc2)cc1 | nt | i | nt | nt | nt
CCc1cc2c(=O)c(Oc3ccccc3)c(C)oc2cc1O | i | nt | 185.9 | i | i

Assay outcomes deposited in PubChem BioAssay by several laboratories.
